Laboratory results reported in PubChem BioAssay AID463173 (ICCB-Longwood Screening Facility, Harvard Medical School, 2010).
Among all 52,000 compounds or so, about 4,300 (8.3%) were called active. Many of the other results were omitted from the sample, so actives are more common in it than they were. Values without a mark were called inactive. Rule as the data show it: active = survival mostly below about 52% (no sharp cut-off); inactive = mostly above about 56%.

system: DeltatarO mutant; assay: S. aureus survival, RN4220 and DeltatarO strains – OD600, teichoic acid synthesis inhibitors, primary screen (AID 463173); settings: S. aureus RN4220 wild type/DeltatarO growth, OD600, 18 h, hits give low values, screened at 18.75 µg/mL (by protocol)

| Structure (SMILES) | survival |
| --- | --- |
| CCCCCc1c(O)c2ccccc2[nH]c1=O | 103% |
| CC(C)c1ccc(S(=O)(=O)Nc2ccc(O)c(Sc3nc4ccccc4s3)c2)cc1 | 1% (active) |
| Cc1cccc2c(=O)cc(CSc3ccccc3NC(=O)c3cccc(Br)c3)[nH]c12 | 86% |
| COc1ccc(CNC(=O)CCC2N=C3c4ccccc4N=C(SCc4ccccc4F)N3C2=O)cc1 (stereo not given) | 37% (active) |
| COc1cc(-c2noc(-c3ccc(NC4CCCCC4)c([N+](=O)[O-])c3)n2)cc(OC)c1OC | 76% |
| COc1ccc(CNC(=O)c2cc3cccc4c3n2CC(C)S4)c(OC)c1 (stereo not given) | 122% |
| CCn1c(CNC(=O)c2ccccc2)n[nH]c1=S | 86% |
| COc1ccc(CNC(=O)Cn2c(=O)c3cccn3c3ccccc32)cc1 | 47% |
| CCCn1c2ccccc2c2cnn(CC(=O)NCCc3ccc(OCC)cc3)c(=O)c21 | -5% (active) |
| Cc1oc(CC(C)C)cc1C(N)=O | 100% |
| CCc1ccc(NC(=O)CSc2ccc(-c3sc(-c4ccccc4)nc3C)nn2)cc1 | 38% |
| CCc1ccccc1N1C(=O)CC(N2CCc3ccccc32)C1=O (stereo not given) | 102% |
| CC(C)(C)NC(=O)CSc1nnc(-c2cccs2)o1 | 102% |
| Cc1ccccc1NCc1cccn1-c1nnc(N2CCOCC2)s1 | 112% |
| O=C(COCc1cc(-c2ccc3c(c2)OCO3)on1)Nc1cc(Cl)ccc1O | 60% |
| O=C(NCC(c1cccnc1)N1CCc2ccccc21)c1cccc(Br)c1 (stereo not given) | 41% (active) |
| O=C(Nc1cccc(O)c1)c1cc2nc(-c3ccc(Br)cc3)cc(C(F)(F)F)n2n1 | 120% |
| COc1ccc2nc(NC(=O)c3cc(=O)c4cc(C)c(C)cc4o3)sc2c1 | 58% |
| CCOC(=O)C(C)Sc1nc(-c2ccccc2Cl)cc(-c2ccccc2)c1C#N (stereo not given) | 64% |
| CCOC(=O)c1cnc(SCC(=O)OC)nc1N | 95% |
| Cc1ccc(NC(=O)Nc2cn(CC(C)C)c(=O)c3ccccc23)cc1N(C)C | 78% |
| O=C(NC1CCCCC1)NC1CCN(Cc2nnnn2Cc2ccc(F)cc2)CC1 | 88% |
| COc1ccc(N2CCN(c3cc(C)nc4nc(-c5ccc(C)cc5)nn34)CC2)cc1 | 53% |
| Cc1nn(C(=O)c2ccccc2)c(C)c1Sc1ccc(Cl)cc1 | 10% (active) |
| O=C(CSc1nnc(-c2ccccc2F)o1)Nc1cccc(C(F)(F)F)c1 | 54% |
| CCOC(=O)c1cnc2c(Cl)c(Cl)ccc2c1Nc1ccc(N(C)C)cc1 | 80% |
| Cc1ccc(-c2cc(C(=O)NCc3ccccc3Cl)c3ccccc3n2)cc1C | 68% |
| O=C(CCC1N=C2c3ccccc3N=C(SCc3ccccc3Cl)N2C1=O)N1CCN(c2ccccc2)CC1 (stereo not given) | 49% (active) |
| O=C(Nc1nnc(S(=O)(=O)N2CCc3ccccc32)s1)c1ccccc1Cl | 20% (active) |
| COc1ccc2c(CNCc3cccs3)c(C(=O)O)n(Cc3ccc(C)cc3)c2c1 | 77% |
